Data published in PubChem BioAssay (Tox21).
A number with no mark means an inactive call. Records with an inconclusive call do not appear. Entries that show only a call come without a potency. Calls of active or inactive are those of the source. Unless noted, the call rests on the fitted dose curve; in most records, active means well fitted curve in the direction sought with a large enough effect in the repeat runs; inconclusive means weak or mixed curves; inactive means no such curve, though single readings can be large; an effect the other way counts as inactive or inconclusive.

Columns and labels:
[1] = qHTS assay to identify small molecule antagonists of the glucocorticoid receptor (GR) signaling pathway - cell viability counter screen (AID 720693); further: nearly all actives have a fitted effect of over 55% in size; further: potency means the concentration at half of the fitted maximal effect
[2] = qHTS assay for identifying genotoxic compounds that show differential cytotoxicity against isogenic chicken DT40 cell lines with known DNA damage response pathways - wild type cell line (AID 743012); further: nearly all actives have a fitted effect of over 60% in size; further: potency means the concentration at half of the fitted maximal effect
Summary of the method: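 Wild-type DT40 cells (300/well) exposed to compounds for 40 hours at 37 C/5% CO2. Viability read by CellTiter-Glo luminescence after 30 min at room temperature.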

[3] = qHTS assay for identifying genotoxic compounds that show differential cytotoxicity against isogenic chicken DT40 cell lines with known DNA damage response pathways - Rev3 mutant cell line (AID 743014); further: nearly all actives have a fitted effect of over 55% in size; further: potency means the concentration at half of the fitted maximal effect
[4] = qHTS assay for identifying genotoxic compounds that show differential cytotoxicity against isogenic chicken DT40 cell lines with known DNA damage response pathways - Rad54/Ku70 mutant cell line (AID 743015); further: nearly all actives have a fitted effect of over 60% in size; further: potency means the concentration at half of the fitted maximal effect
[5] = qHTS assay to identify small molecule antagonists of the androgen receptor (AR) signaling pathway - cell viability counter screen (AID 743033; further: nearly all actives have a fitted effect of over 45% in size; further: potency means the concentration at half of the fitted maximal effect)
[6] = biological target: Androgen receptor (Homo sapiens) (UniProt P10275); test: qHTS assay to identify small molecule antagonists of the androgen receptor (AR) signaling pathway (AID 743035; active means well fitted inhibition curve with a large enough effect in the signal ratio in the repeat runs, not every such curve was filed as active; the % refers to the signal ratio)
Sequence of Androgen receptor (Homo sapiens) (P10275 whole entry, looked up): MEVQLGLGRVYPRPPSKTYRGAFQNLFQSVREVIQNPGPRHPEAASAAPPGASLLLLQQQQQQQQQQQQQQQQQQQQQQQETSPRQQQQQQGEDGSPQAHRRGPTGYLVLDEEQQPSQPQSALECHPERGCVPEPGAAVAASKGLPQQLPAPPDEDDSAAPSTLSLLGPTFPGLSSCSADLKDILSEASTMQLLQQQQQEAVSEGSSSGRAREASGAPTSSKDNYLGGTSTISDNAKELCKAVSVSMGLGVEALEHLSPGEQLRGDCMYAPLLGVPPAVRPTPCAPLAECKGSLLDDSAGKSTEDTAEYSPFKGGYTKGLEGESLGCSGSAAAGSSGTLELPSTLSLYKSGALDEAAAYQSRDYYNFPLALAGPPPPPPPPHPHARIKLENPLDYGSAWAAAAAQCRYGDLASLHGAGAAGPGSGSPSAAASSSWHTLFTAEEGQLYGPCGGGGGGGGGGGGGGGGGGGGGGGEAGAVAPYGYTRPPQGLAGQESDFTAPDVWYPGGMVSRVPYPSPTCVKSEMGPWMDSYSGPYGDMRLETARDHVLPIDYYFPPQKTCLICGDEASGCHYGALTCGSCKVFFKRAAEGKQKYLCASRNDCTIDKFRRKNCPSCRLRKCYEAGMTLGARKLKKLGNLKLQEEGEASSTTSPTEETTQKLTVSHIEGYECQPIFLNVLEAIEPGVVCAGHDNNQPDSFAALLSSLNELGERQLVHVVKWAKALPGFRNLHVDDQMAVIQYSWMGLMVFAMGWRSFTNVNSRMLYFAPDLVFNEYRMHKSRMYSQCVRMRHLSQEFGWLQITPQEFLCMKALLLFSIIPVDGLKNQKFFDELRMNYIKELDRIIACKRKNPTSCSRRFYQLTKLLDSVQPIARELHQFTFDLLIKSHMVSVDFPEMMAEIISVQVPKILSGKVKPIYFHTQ
Summary of the method: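 HEK293 cells stably carrying UAS-beta-lactamase reporter, 2,000/well, given compounds plus R1881 agonist and incubated 16 h at 37C. LiveBLAzer B/G FRET substrate then added for 2 h at room temperature before fluorescence reading.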

[7] = biological target: Androgen receptor (Homo sapiens) (UniProt P10275); test: qHTS assay to identify small molecule agonists of the androgen receptor (AR) signaling pathway using the MDA cell line (AID 743040; further: nearly all actives have a fitted effect of over 20% in size)
Summary of the method: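 Human breast carcinoma MDA-kb2 reporter cells (MMTV-luc, AR/GR elements) were treated for 16 h at 37C in 0% CO2 following a 5 h settling period. Signal was quantified by ONE-Glo luminescence.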

[8] = qHTS assay to identify small molecule antagonists of the androgen receptor (AR) signaling pathway using the MDA cell line - cell viability counter screen (AID 743041; further: nearly all actives have a fitted effect of over 45% in size; further: potency means the concentration at half of the fitted maximal effect)
Summary of the method: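 Same-well cytotoxicity was assessed by CellTiter-Fluor in MDA-kb2 AR-luc cells after 16 h of compound treatment under R1881 agonism.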

[9] = biological target: Androgen receptor (Homo sapiens) (UniProt P10275); test: qHTS assay to identify small molecule antagonists of the androgen receptor (AR) signaling pathway using the MDA cell line (AID 743042; further: nearly all actives have a fitted effect of over 55% in size)
Summary of the method: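 MDA-kb2 breast carcinoma cells carrying MMTV-luciferase (AR/GR responsive) were co-treated with compounds and the agonist R1881 for 16 h at 37C. Inhibition read as ONE-Glo luminescence; CellTiter-Fluor fluorescence measured in parallel for cytotoxicity.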

[10] = qHTS assay to identify small molecule antagonists of the thyroid receptor (TR) signaling pathway - cell viability counter screen (AID 743064); further: nearly all actives have a fitted effect of over 50% in size; further: potency means the concentration at half of the fitted maximal effect
Summary of the method: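 Plate GH3.TRE-Luc cells; incubate 4 h at 37 °C; add compound, then T3 to 1 nM final; incubate 23.5 h; add CellTiter-Fluor; incubate 30 min at 37 °C, 5% CO2; read fluorescence.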

Row | SMILES | Potency [1] | Potency [2] | Potency [3] | Potency [4] | Potency [5] | Potency [6] | Potency [7] | Potency [8] | Potency [9] | Potency [10]
1 | C=CC(=O)OCCOCCOC(=O)C=C | inactive | 9.73 µM (active) | 6.14 µM (active) | 9.73 µM (active) | 39.1 µM (active) | – | – | – | – | –
2 | C[C@@H](c1ncncc1F)C(O)(Cn1cncn1)c1ccc(F)cc1F (some centres undefined) | inactive | inactive | inactive | inactive | inactive | inactive | inactive | inactive | inactive | –
3 | CC[N+]1(CC)CCC(=C(c2ccccc2)c2ccccc2)C1C (centres undefined) | inactive | 8.41 µM (active) | 16.8 µM (active) | 13.3 µM (active) | inactive | – | – | – | – | –
4 | CN(Cc1ccc(C(C)(C)C)cc1)Cc1cccc2ccccc12 | inactive | inactive | inactive | inactive | inactive | – | – | inactive | – | –
5 | NCc1ccccc1Sc1ccccc1CO | inactive | 21.1 µM (active) | 5.96 µM (active) | 29.8 µM (active) | inactive | inactive | inactive | inactive | inactive | –
6 | COc1cc2c(cc1OC)C(C(C(=O)N(CCc1ccc(OC)c(OC)c1OC)CCc1ccc(OC)c(OC)c1OC)c1ccccc1)=NCC2 (centres undefined) | inactive | 6.68 µM (active) | 10.6 µM (active) | 11.9 µM (active) | inactive | – | – | inactive | – | –
7 | CCc1c(C(=O)NN2CCCCC2)nn(-c2ccc(Cl)cc2Cl)c1-c1ccc(Br)cc1 | 12.3 µM (active) | 13.7 µM (active) | 15.4 µM (active) | 13.7 µM (active) | inactive | – | – | inactive | – | –
8 | CC(COCCO)OCCO (centres undefined) | inactive | inactive | inactive | inactive | inactive | inactive | inactive | inactive | inactive | inactive
9 | CC(C)OC(=O)C(C)N(C(=O)c1ccccc1)c1ccc(F)c(Cl)c1 (centres undefined) | inactive | 6.11 µM (active) | 6.86 µM (active) | 13.7 µM (active) | inactive | – | – | – | – | –
10 | CCN(CC)CCOC(=O)C(c1ccccc1)C1CCCCC1 (centres undefined) | inactive | 21.1 µM (active) | 10.6 µM (active) | 23.7 µM (active) | inactive | – | – | inactive | – | –
11 | CC(=O)NO | inactive | inactive | inactive | inactive | inactive | inactive | inactive | inactive | inactive | inactive
12 | C[N+]1(CC2COC(c3ccccc3)(C3CCCCC3)O2)CCCCC1 (centres undefined) | inactive | 2.66 µM (active) | 3.76 µM (active) | 5.31 µM (active) | inactive | – | – | – | – | –
13 | CCOc1ccc(N=Nc2ccc(/C=C/c3ccc(N=Nc4ccc(OCC)cc4)cc3S(=O)(=O)O)c(S(=O)(=O)O)c2)cc1 | inactive | inactive | inactive | inactive | inactive | – | – | 53.6 µM (active) | – | 47.8 µM (active)
